Assay results as given in ChEMBL document CHEMBL3988442, “University of Dundee, Small-Polar-MMV Screening Library” (2021).
The campaign covered roughly 66,000 compounds. About 960 (1.5%) showed an effect of 50% or more. What follows is part of a selection rich in strong results, with near analogues and random picks from the rest.

Test system: Trypanosoma brucei
Experiment: Trypanosoma brucei 72 hour study
Assay type: functional, organism-based
Set-up: scale not given: in the data most compounds retested in dose-response had high values

CCNC(=O)NC[C@H]1COCc2nc3cc(OC)ccc3n21
Percent Effect (30 µM, 30.03 µM): 86.68%

Cc1csc2nc3n(c(=O)c12)CCN(Cc1ccccn1)CC3.Cl
Percent Effect (30.3 µM, […]): -40.83%

Cc1cccc(-c2cc(-c3c(C)nn(CCO)c3C)c(C#N)c(N)n2)c1
Percent Effect (30.3 µM, […]): 57.96%

CC(C)(C)c1cc(CN2C[C@H]3CC[C@@H]2CN(Cc2cscn2)C3)n[nH]1
Percent Effect (30 µM, 30.03 µM): 14.03%

CN1CCO[C@@H]2CN(C(=O)Cc3cccs3)CC[C@@H]2C1.O=C(O)C(F)(F)F
Percent Effect (30.3 µM, […]): -41.5%

COCC1CN(c2ccc(C)nn2)Cc2cnn(CC3CCOCC3)c21.O=C(O)C(F)(F)F.O=C(O)C(F)(F)F (stereo not given)
Percent Effect (30.3 µM, […]): -39.18%

O=C(NCc1cccs1)[C@H]1CC[C@@H]2[C@@H](CCN2C2CCC2)O1.O=C(O)C(F)(F)F
Percent Effect (30 µM, 30.03 µM): -12.3%

Cn1cc(-c2csc(N3CCCCCC3)n2)cn1
Percent Effect (30 µM, 30.03 µM): 99.99%

Cc1cc2c(=O)n(CC(=O)N3CCn4cccc4C3C(C)C)cnc2s1 (stereo not given)
Percent Effect (30.3 µM, […]): -7.761%

COc1ccc(CN2CCC3(CCCN(c4ncc(F)cn4)C3)C2)cc1.O=C(O)C(F)(F)F (stereo not given)
Percent Effect (30 µM, 30.03 µM): 46.33%

CC(=O)N(Cc1ncc(C)o1)C1CCN(Cc2ccc(F)c(F)c2)C1 (stereo not given)
Percent Effect (30 µM, 30.03 µM): -4.591%

Cc1cc(N2C[C@H](C3CC3)[C@@H](N)C2)nc(N2CCCCC2)n1
Percent Effect (30 µM, 30.03 µM): -8.75%

CC(C)Oc1cc(N2CC[C@H](CO)[C@@H](O)C2)nc(N)n1
Percent Effect (30 µM, 30.03 µM): -21.24%

COc1c(C)cnc(CN(C)C2CCCCC2)c1C
Percent Effect (30 µM, 30.03 µM): 75.58%

O=C(CC1CC1)N1CC[C@H]2[C@@H]1CCC(=O)N2Cc1ccncc1.O=C(O)C(F)(F)F
Percent Effect (30 µM, 30.03 µM): -15.55%

Cc1cc(C(=O)N2CC[C@@H](N(C)C)[C@@H]2Cc2ccccc2)no1.O=C(O)C(F)(F)F
Percent Effect (30.3 µM, […]): 3.974%

Clc1ccc(C2NCCc3cc4c(cc32)OCCO4)cc1 (stereo not given)
Percent Effect (30.3 µM, […]): -20.9%

COc1ccc2c(ccn2CCCN)c1.O=C(O)C(=O)O
Percent Effect (30 µM, 30.03 µM): 0.08661%

Cc1nc(C)c(S(=O)(=O)NC(=O)c2ccoc2)s1
Percent Effect (30 µM, 30.03 µM): -10.98%

CN(C)C[C@@H]1CCC[C@@H]2CN(c3ncccn3)C[C@@H]21.O=C(O)C(F)(F)F
Percent Effect (30.3 µM, […]): -12.16%

Cc1cc(C)c2cc(CNC(C)C)c3nn(C)c(=O)n3c2c1
Percent Effect (30.3 µM, […]): 99.68%

CCCc1nnc(NCCc2noc(C3CCCC3)n2)o1
Percent Effect (30 µM, 30.03 µM): -39.45%

CCCN1CCN(C(=O)c2cnn(-c3ccccc3F)c2)CC1
Percent Effect (30 µM, 30.03 µM): 55.35%

c1cc(N2CCC(CN3CCOCC3)CC2)c2sccc2n1
Percent Effect (30 µM, 30.03 µM): -9.098%

CC(C)C1CC(=O)Nc2c1cnn2Cc1ccco1 (stereo not given)
Percent Effect (30 µM, 30.03 µM): 5.524%

C/N=C1\c2cc3cc(OC)ccc3n2CCN1C.Cl
Percent Effect (30 µM, 30.03 µM): -36.23%

COCCN1C(=O)C[C@H]2[C@H]1CCN2Cc1cccc(C#N)c1.O=C(O)C(F)(F)F
Percent Effect (30 µM, 30.03 µM): 17.08%

COC(=O)c1ccc(N2CCN(C(=O)c3cnc(C)cn3)C(C)C2)cc1 (stereo not given)
Percent Effect (30.3 µM, […]): 8.397%

Cc1ccnc(NC(=O)C2CCN(CCCc3cn[nH]c3)CC2)c1
Percent Effect (30 µM, 30.03 µM): -19.03%

Cc1cncc(C(=O)N2C[C@H]3CCC[C@@]3(COc3ccccn3)C2)c1.O=C(O)C(F)(F)F.O=C(O)C(F)(F)F
Percent Effect (30 µM, 30.03 µM): 53.76%

CC(C)n1ccnc1C1CCN(Cc2ccc(Cl)c(F)c2)CC1
Percent Effect (30 µM, 30.03 µM): 33.49%

O=C(Nc1cccc(CN2CCOC2=O)c1)N1CCCCCC1
Percent Effect (30 µM, 30.03 µM): -56.22%

CCCn1cc(-c2cc(-c3cc(CC)n[nH]3)c(C#N)c(N)n2)c(C)n1
Percent Effect (30 µM, 30.03 µM): 41.43%

Cc1ccc(CNCc2cccc3cccnc23)c(OC2CCOC2)c1 (stereo not given)
Percent Effect (30 µM, 30.03 µM): 98.1%

FC(F)(F)c1ccc(-c2c[nH]c([C@@H]3COCCN3)n2)cc1
Percent Effect (30 µM, 30.03 µM): 11.07%

O=C(CN1CCCCC1)N1CCC(c2cc(=O)n3c(n2)CCCCC3)C1.O=C(O)CC(O)(CC(=O)O)C(=O)O (stereo not given)
Percent Effect (30.3 µM, […]): -11%

O=C(C1=CCCC1)N1CCO[C@H]2[C@@H](Oc3ccccn3)CC[C@@H]21.O=C(O)C(F)(F)F
Percent Effect (30 µM, 30.03 µM): 21.55%

O=C(Nc1cccnc1)C1Cc2nc(-c3ccsc3)sc2N1CC1CC1.O=C(O)C(F)(F)F (stereo not given)
Percent Effect (30.3 µM, […]): 60.89%

COc1c(C2CCCN2C(=O)c2ccc(O)nc2)c(C)nn1C (stereo not given)
Percent Effect (10 µM): -34.15%

COCCCN1CC2(CCN(C(=O)c3ncc(F)cc3F)CC2)CC1=O
Percent Effect (30 µM, 30.03 µM): -16.91%

Cl.O=C(NCc1ccc(F)cc1)N1CCN(CC(O)C2CC2)CC1 (stereo not given)
Percent Effect (30.3 µM, […]): 2.371%

Cc1nc[nH]c1CN1CCc2nc3scc(C)c3c(=O)n2CC1.Cl
Percent Effect (30.3 µM, […]): -39.02%

Fc1cccc(Oc2nccnc2C2CCN(C3CCOCC3)CC2)c1
Percent Effect (30.3 µM, […]): -17.84%

CCn1nc(C)c(CN(CCCOC)Cc2ccccn2)c1C.O=C(O)CC(O)(CC(=O)O)C(=O)O
Percent Effect (30.3 µM, […]): -0.7195%

Cn1cc(CN2CCC3(CC2)NC(=O)CC3c2ccncc2)cn1.O=C(O)C(F)(F)F.O=C(O)C(F)(F)F (stereo not given)
Percent Effect (30 µM, 30.03 µM): 47.38%

COc1ccc(S(=O)(=O)N2CCOC(Cn3ccnc3)C2)cc1.Cc1ccc(S(=O)(=O)O)cc1 (stereo not given)
Percent Effect (30.3 µM, […]): -20.84%

CN(CCNC(=O)c1cnc(-c2ccncc2)nc1)S(C)(=O)=O
Percent Effect (30 µM, 30.03 µM): 61.08%

CCc1ncc(C(=O)NCCN(C)S(C)(=O)=O)cn1
Percent Effect (30 µM, 30.03 µM): 1.892%

CN(CCNC(=O)c1cnc(-c2ccccc2)nc1)S(C)(=O)=O
Percent Effect (30 µM, 30.03 µM): 23.88%

CN(C)C(=O)NCc1cc(=O)n2c(n1)CN(Cc1ccoc1)CCC2.O=C(O)C(F)(F)F
Percent Effect (30 µM, 30.03 µM): -46.36%

Cc1nc(CN(C)C2CCN(CCn3cc(C#N)cn3)C2)no1 (stereo not given)
Percent Effect (30.3 µM, […]): -2.287%

Cc1cccc(OCCC(=O)N(C)CCNS(C)(=O)=O)c1C
Percent Effect (30 µM, 30.03 µM): 57.14%

Cc1cccc(OCCC(=O)N(C)CCC#N)c1C
Percent Effect (30 µM, 30.03 µM): 43.96%

Cc1cccc(OCCC(=O)N(C)CC(C)C#N)c1C (stereo not given)
Percent Effect (30 µM, 30.03 µM): 9.501%

Cc1ccc(-n2cccn2)cc1S(=O)(=O)N1C[C@H](C2CC2)[C@@H](N)C1
Percent Effect (30 µM, 30.03 µM): 17.94%

Cc1ccc(-n2cccn2)cc1S(=O)(=O)N1C[C@@H]2CC[C@H](C1)N(C)C2
Percent Effect (30 µM, 30.03 µM): 75.01%

COc1ccc(-n2cccn2)cc1S(=O)(=O)N1C[C@H](C2CC2)[C@@H](N)C1
Percent Effect (30 µM, 30.03 µM): 27.88%

COc1ccc(N2Cc3nc(=O)n(C(C)C)n3C2=O)cc1
Percent Effect (30 µM, 30.03 µM): -34%

CCN1CC2(CC1=O)CN(Cc1ccncc1)CCN(C(=O)C(C)C)C2.O=C(O)C(F)(F)F.O=C(O)C(F)(F)F (stereo not given)
Percent Effect (30 µM, 30.03 µM): -22.83%

O=C(NCCc1nnc2n1CCC2)N1CCC2(CCCCC2)C1
Percent Effect (30.3 µM, […]): -13.71%

O=C(NCc1nnc2n1CCC2)N1CCC2(CCCCC2)CC1
Percent Effect (30.3 µM, […]): -3.097%

O=C(NCCc1nnc2n1CCCCC2)N1CCC2(CCCC2)CC1
Percent Effect (30.3 µM, […]): 99.8%

O=C(C1CCOCC1)N1CCc2ncc(CN3CCCC3)n2CC1.O=C(O)C(F)(F)F
Percent Effect (30.3 µM, […]): -192.2%

CNC(=O)C(CC(C)C)NC(=O)c1cccc(-c2nc(C)cs2)c1 (stereo not given)
Percent Effect (30.3 µM, […]): 71.45%

COc1cccc(-c2nc(C)c(C(=O)N[C@@H](CC(C)C)C(=O)O)s2)c1
Percent Effect (30 µM, 30.03 µM): -38.77%

CNC(=O)C(CC(C)C)NC(=O)c1cccc(-c2n[nH]c(C)n2)c1 (stereo not given)
Percent Effect (30.3 µM, […]): -198.3%

NC(=O)NCC(=O)N1C[C@H]2CC[C@@H]1CN(Cc1cscn1)C2
Percent Effect (30 µM, 30.03 µM): -50.24%

CN(C)[C@@H]1CCN(CC2CC2)[C@H]1Cc1cnn(C)c1.O=C(O)C(F)(F)F.O=C(O)C(F)(F)F
Percent Effect (30.3 µM, […]): -399.8%

COc1ccc2[nH]cc(-c3ccnc(N4CCC(C)CC4)n3)c2c1
Percent Effect (30.3 µM, […]): 23.49%

COc1ccc2[nH]cc(-c3ccnc(NC4CCCC4)n3)c2c1
Percent Effect (30.3 µM, […]): 82.65%

O=c1[nH]c(-c2ccncc2)ncc1-c1ccnc(NC2CCCCC2)n1
Percent Effect (30.3 µM, […]): -18.66%

COCCN1CCC2(CCC(=O)N2Cc2csc(C)n2)CC1.O=C(O)C(F)(F)F.O=C(O)C(F)(F)F
Percent Effect (30.3 µM, […]): -13.8%

CC(=O)N1[C@@H](C(=O)NCC2CC2)C[C@@H]2CN(Cc3nccs3)C[C@@H]21.O=C(O)C(F)(F)F
Percent Effect (30.3 µM, […]): -16.07%

COc1cc(C(=O)N(CCC#N)Cc2ccccn2)ccc1C
Percent Effect (30 µM, 30.03 µM): 33.36%

COc1cc(C(=O)N(CCC#N)Cc2ccccn2)cc(OC)c1C
Percent Effect (30 µM, 30.03 µM): 4.832%

Cc1ccc(C(=O)N(CCC#N)Cc2ccccn2)cc1C
Percent Effect (30 µM, 30.03 µM): 52.21%

Cc1cnn(C2CCCN(C(=O)c3ccc(-n4cccn4)nc3)C2)c1 (stereo not given)
Percent Effect (30.3 µM, […]): -2.436% | Percent Effect (10 mM, 10 mM as filed; unlikely as a test dose): -29.12%

O=C(O)C(F)(F)F.O=C1CCCN1Cc1nnn2c1CN(c1cccnc1)CCC2
Percent Effect (30.3 µM, […]): -14.81%

Cc1ccc(CN2Cc3c(C(=O)N4CCCC4)nn(C)c3C2)s1.O=C(O)C(F)(F)F
Percent Effect (30 µM, 30.03 µM): -54.81%

CN(C)Cc1nnn2c1CN(Cc1cccnc1)CCC2.O=C(O)C(F)(F)F.O=C(O)C(F)(F)F.O=C(O)C(F)(F)F
Percent Effect (30 µM, 30.03 µM): -10.93%

Cc1cc(C)n(-c2ccccc2NC(=O)NCCCN(C)S(C)(=O)=O)n1
Percent Effect (30 µM, 30.03 µM): -25.36%

CC(C)CC1SCC(=O)Nc2c1cnn2C(C)C (stereo not given)
Percent Effect (30 µM, 30.03 µM): 38.7%

Cc1nn(-c2ccccc2)c2c1C(c1ccc(C(=O)O)cc1)CC(=O)N2 (stereo not given)
Percent Effect (30 µM, 30.03 µM): 16.38%

Cc1nn(-c2ncnc3[nH]cnc23)c2c1C(C(C)C)CC(=O)N2 (stereo not given)
Percent Effect (30 µM, 30.03 µM): 16.15%

Cc1nn(-c2ncnc3[nH]cnc23)c2c1C(CC(C)C)CC(=O)N2 (stereo not given)
Percent Effect (30 µM, 30.03 µM): 53.52%

Cc1nn(-c2ncnc3[nH]cnc23)c2c1C(C(C)(C)C)CC(=O)N2 (stereo not given)
Percent Effect (30 µM, 30.03 µM): 101.7%

Cc1ccc(-n2nc(C)c3c2NC(=O)CC3c2cnc(N)s2)cc1 (stereo not given)
Percent Effect (30.3 µM, […]): 2.745%

CC[C@@H](CO)Nc1cc(-c2cn[nH]c2)ncn1
Percent Effect (30.3 µM, […]): -17.33%

Cc1cccc(OCc2nnc(SCC3CCCN(C)C3)o2)c1 (stereo not given)
Percent Effect (30.3 µM, […]): -11.54%
